The results in this text go back to PubChem BioAssay (NCI).

Structures are written as SMILES. About 83,000 compounds went through this panel and 20% of them were active in at least one assay; those are over-represented in the sample as a whole.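 Single-dose data. Exposure time 48 hours. Values below 10 considered active.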 Values without a mark were called inactive. Calls of active or inactive are those of the source.

This experiment relates to M14 melanoma. Description: NCI-60 one-dose screen, 48 h (100 = growth as untreated, 0 = no growth, -100 = all killed). The settings on record: 10 µM.
For the compound `COc1ccc(/C=C2\CCCC3=C2NC(N)=NC3c2ccc(OC)cc2)cc1` (stereo not given), the growth was 106%. For the compound `CN(C)CCCOc1cccc(NC2=C(Cl)C(=O)C(Nc3cccc(OCCCN(C)C)c3)=C(Cl)C2=O)c1`, the growth is -75.6% (active). For `N#CC1=C(N)Oc2cc(N)ccc2C1c1cccnc1` (stereo not given) the value was 87.3%; for `COc1cc(/C=C/c2cc(/C=C/c3ccc(O)c(OC)c3)n(C(=O)Nc3ccc(C)cc3)n2)ccc1O`, 2.3% (active). For the compound `Cc1ccc(-n2nnnc2N)c(C)c1`, the growth is 104%. Turning to `CCCCN(CCCC)C(=O)[C@H](CC)[C@@H]1CC[C@@H](C)[C@@H]([C@H](C)[C@@H](O)[C@@H](C)C(=O)[C@H](CC)C2O[C@]3(C=C[C@@H](O)[C@]4(CC[C@@](C)([C@H]5CC[C@](O)(CC)[C@H](C)O5)O4)O3)[C@H](C)C[C@@H]2C)O1` (stereo not given in full), the growth was 14.2%. Turning to `COc1ccc2c(c1)C(=O)/C(=C/c1ccc([N+](=O)[O-])o1)O2`, the growth is -64.2% (active). As to `Cc1ccc(S(=O)(=O)N(C)CCCCCC(=O)O)cc1`, the growth was 95.1%. As for `NC1=NC(c2ccc(Cl)cc2)C2=C(N1)/C(=C/c1ccc(Cl)cc1)CCC2` (stereo not given), the growth is 11%. With `S=C(NCc1ccccc1)NCc1ccccc1`, the growth is 101%. For `COc1cc2cc(Oc3ccc(NC(=O)c4ccccc4)cc3)c(C)nc2cc1OC`, the growth was 121%. With `Cc1c(Cl)cccc1NC(=O)CN1CCOCC1`, the growth is 94.9%. Consider `C=CCN(CC=C)C(=O)[C@H](CC)[C@@H]1CC[C@@H](C)[C@@H]([C@H](C)[C@@H](O)[C@@H](C)C(=O)[C@H](CC)C2O[C@]3(C=CC(=O)[C@]4(CC[C@@](C)([C@H]5CC[C@](O)(CC)[C@H](C)O5)O4)O3)[C@H](C)C[C@@H]2C)O1` (stereo not given in full), for which the growth is 17.3%. Turning to `CCN1CCN(CCC(=O)Nc2cccc(-n3cc(-c4ccncc4)c(-c4ccc(Cl)c(OC)c4)n3)c2)CC1`, the growth is -63.4% (active).

For `Nc1ccn(Cc2nnc(CCC(=O)c3nc4ccccc4[nH]3)o2)c(=O)n1`, the growth was 89.8%. As to `Cc1ccc2nc(Cl)c(-c3nc4ccccc4o3)cc2c1`, the growth was 106%. Turning to `C/C=C/CSC(C)(C)C(=O)NC`, the growth is 104%. For `COc1cc2c(Nc3ccc(S(N)(=O)=O)cc3)ncnc2c(OC)c1OC` the value was 124%; for `CC(=O)OC1C=CC(OC(C)=O)O1` (stereo not given), 89.5%. For `CC(=O)C1N=NCC1c1ccccc1` (stereo not given) the value was 99.3%; for `O=C(CN(C1CCCCC1)C1CCCCC1)Nc1ccc(S(=O)(=O)c2ccc(NC(=O)CN(C3CCCCC3)C3CCCCC3)cc2)cc1`, -59.4% (active). Take `Cc1c[nH]c(=O)n(Cc2nnc(CCC(=O)c3nc4ccccc4[nH]3)o2)c1=O`: the growth was -16.7% (active). Turning to `O=C(CCn1cnc2c(cc(-c3ccccc3)n2-c2ccccc2)c1=O)Nc1ccc(F)cc1`, the growth is 73.4%. On to `CN(C)CCOc1cccc(NC2=C(Cl)C(=O)C(Nc3cccc(OCCN(C)C)c3)=C(Cl)C2=O)c1`, for which the growth is -74% (active). For the compound `CN1CCN(CCC(=O)Nc2cccc(-n3cc(-c4ccncc4)c(-c4ccc(Cl)c(O)c4)n3)c2)CC1`, the growth is 12.3%.

For the compound `CC(=O)Nc1ccc(CC[C@H]2CCC/C=C/[C@@H]3C[C@H](O)C[C@H]3[C@H](O)/C=C/C(=O)O2)cc1`, the growth is 9.87% (active). Turning to `CN(C)CCN(Cc1ccccc1)c1ccc2ccccc2n1`, the growth was 91.3%.

Regarding `C/C(=N\O)c1ccc(NC(=O)CSc2nnc(-c3ccccc3)n2-c2ccccc2)cc1`, the growth is 91.8%. For `CCC(CC)n1c(C)cc(=O)n1C(CC)CC` the value was 110%. For `CC[C@@H](C(=O)[C@H](C)[C@H](O)[C@@H](C)[C@H]1O[C@H]([C@@H](CC)C(=O)O)CC[C@H]1C)C1O[C@]2(C=C[C@@H](O)[C@]3(CC[C@@](C)([C@H]4CC[C@](O)(CC)[C@H](C)O4)O3)O2)[C@H](C)C[C@@H]1C` (stereo not given in full), the growth was -38.8% (active). Consider `O=C(O)c1cc([N+](=O)[O-])ccc1Oc1ccccc1`, for which the growth was 106%. Turning to `O=[N+]([O-])c1cccc(/C=N/NC(=S)NC23CC4CC(CC(C4)C2)C3)c1`, the growth was 89%. Turning to `COc1cc(C(=O)n2nc(-c3cc(OC)c(OC)c(OC)c3)nc2N)cc(OC)c1OC`, the growth is 89.9%. Turning to `COc1ccc(-c2n[nH]nc2-c2cc(OC)c(OC)c(OC)c2)cc1`, the growth was 12.2%. Regarding `C=CCN(CC=C)C(=O)[C@H](CC)[C@@H]1CC[C@@H](C)[C@@H]([C@H](C)[C@@H](O)[C@@H](C)C(=O)[C@H](CC)C2O[C@]3(C=C[C@@H](O)[C@]4(CC[C@@](C)([C@H]5CC[C@](O)(CC)[C@H](C)O5)O4)O3)[C@H](C)C[C@@H]2C)O1` (stereo not given in full), the growth was 17.9%. `O=C(Nc1cccc2c1CCCC2)c1cc2ccccc2cc1O`: the growth was 21.5%.

With `O=C1/C=C/[C@@H](O)[C@@H]2C[C@@H](O)C[C@H]2/C=C/CCC[C@H](CCc2ccc(NC(=S)Nc3ccc4c(c3)C(=O)OC43c4ccc(O)cc4Oc4cc(O)ccc43)cc2)O1`, the growth was 10.9%. For `COc1cc(/C=C/c2cc(/C=C/c3ccc(O)c(OC)c3)nc(N)n2)ccc1O`, the growth is -26.1% (active).

As for `CC(=O)Oc1cc(OC(C)=O)c2ccccc2c1OC(C)=O`, the growth is 84.1%. On to `CCOc1ccccc1/C=N\N=C\c1ccccc1O`, for which the growth was 97.3%.
